Reference: PubChem BioAssay (NCATS)
“And” between values parts separate entries of the source, which are not always exact repeats. Equal values may be shown once. Records with an inconclusive call do not appear. The source holds several records for some structures; these can differ, active in one and inactive in another. The source made the active and inactive calls. Calls follow the shape of the dose curve; as a rule, active = well fitted curve in the direction sought with a large enough effect; inconclusive = small, poorly fitted or top-dose-only effect, or another doubt; inactive = no such curve, though single readings can be large; an effect the other way counts as inactive or inconclusive.

What was measured:
[1] = Viability qHTS for spleen associated tyrosine kinase inhibitor (SYKi) naive MV4-11 cells (AID 1963823); also: nearly all actives have a fitted effect of over 40% in size
How it was run: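 Seeding of 500 SYKi-naive MV4-11 cells per well onto pre-dispensed compounds preceded a 72 hr incubation at 37 C. Luminescent CellTiter-Glo signal, read after 10 min at room temperature, reflected viable cells.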

[2] = Viability qHTS for spleen associated tyrosine kinase inhibitor (SYKi) drug resistant MV4-11 cells (AID 1963824); also: nearly all actives have a fitted effect of over 35% in size
How it was run: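 CellTiter-Glo luminescence, read 10 min after reagent addition, reports viability after a 72 hr compound exposure. Cells are an MV4-11 line made resistant to SYK inhibition, seeded at 500 per well onto compound-containing plates.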

[3] = Quantitative highthroughput screen to assess conditional lethalithy of NOMO1 cells grown in RPMI1640 with untreated serum (RPMI+s) (AID 1963876); also: nearly all actives have a fitted effect of over 35% in size;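 as to Viability: 100% = DMSO wells and 0% = empty wells without cells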
How it was run: (§1)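 Each medium arm—HPLM with 10% dialyzed FBS, or RPMI1640 with 5 mM glucose and 10% untreated or dialyzed FBS—was screened against an 11-point, 3-fold compound titration for 48 h at 37 °C, with CellTiter-Glo luminescence as endpoint.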

[4] = Quantitative highthroughput screen to assess conditional lethalithy of NOMO1 cells grown in Human Plasma-Like Medium with dialyzed fetal bovine serum (HPLM+ds) (AID 1963878); also: nearly all actives have a fitted effect of over 35% in size;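 as to Viability: 100% = DMSO wells and 0% = empty wells on each plate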
How it was run: as §1

[5] = Quantitative highthroughput screen to assess conditional lethalithy of SEM cells grown in RPMI1640 with unreated serum (RPMI+s) (AID 1963883); also: nearly all actives have a fitted effect of over 35% in size;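 as to Viability: 100% = DMSO wells and 0% = empty wells without cells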
How it was run: as §1

[6] = Cellular viability qHTS for adrenocortical cancer (ACC) cell line NCI-H295R (AID 1963990); also: nearly all actives have a fitted effect of over 60% in size
How it was run: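 Compound titrations (up to 46 uM final) are applied to NCI-H295R cultures for 48 h at 37C. Viable cell number is estimated by CellTiter-Glo signal, normalised to DMSO and doxorubicin controls.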

[7] = Quantitative highthroughput screen to assess conditional lethalithy of SEM cells grown in Human Plasma-Like Medium with dialyzed fetal bovine serum (HPLM+ds) (AID 1963882); also: nearly all actives have a fitted effect of over 35% in size; as to Viability: series mostly up to about 46 µM
How it was run: as §1

[8] = Quantitative highthroughput screen to assess conditional lethalithy of SEM cells grown in RPMI1640 with dialyzed fetal bovine serum (RPMI+ds) (AID 1963884); also: nearly all actives have a fitted effect of over 35% in size;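 as to Viability: series mostly up to about 46 µM; 100% = DMSO control wells and 0% = empty wells without cells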
How it was run: as §1

[9] = Quantitative highthroughput screen to assess conditional lethalithy of P12 Ichikawa cells grown in Human Plasma-Like Medium with dialyzed fetal bovine serum (HPLM+ds) (AID 1963879); settings: Potency: viability; also: nearly all actives have a fitted effect of over 35% in size; as to Viability: series mostly up to about 46 µM
How it was run: as §1

[10] = Quantitative highthroughput screen to assess conditional lethalithy of P12 Ichikawa cells grown in RPMI1640 with dialyzed fetal bovine serum (RPMI+ds) (AID 1963880); settings: Potency: P12-Ichikawa viability; also: nearly all actives have a fitted effect of over 35% in size;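 as to Viability: 100% = DMSO wells and 0% = empty wells on each plate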
How it was run: as §1

[11] = Quantitative highthroughput screen to assess conditional lethalithy of P12 Ichikawa cells grown in RPMI1640 with untreated serum (RPMI+s) (AID 1963881); settings: Potency: viability; also: nearly all actives have a fitted effect of over 35% in size;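 as to Viability: series mostly up to about 46 µM; 100% = DMSO wells and 0% = empty wells without cells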
How it was run: as §1

[12] = Cellular viability qHTS for adrenocortical cancer (ACC) cell line SW-13 (AID 1963989); settings: SW-13 ACC cells viability, CellTiter-Glo, 48 h; activity (max response): stronger effect = lower value; also: nearly all actives have a fitted effect of over 65% in size;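 as to activity (max response): cells grown in serum-free medium with ITS supplement; % is scaled to controls: 0 for no effect and ±100 for the full control effect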
How it was run: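 48 h treatment, SW-13 in ITS/DMEM serum-free; doses up to 46 uM; readout CellTiter-Glo luminescence; curve fit four-parameter logistic.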
Potency is read from the fitted curve at half-maximal effect.

Cc1nc2cnc3ccc(C#Cc4cccnc4)cc3c2n1-c1ccc(C(C)(C)C#N)cc1
active: Potency [1] 8.2 µM and 235 nM | Potency [2] 8.2 µM and 332 nM | Potency [3] 1.32 µM | Potency [4] 0.209 µM | Potency [5] 0.132 µM | Potency [6] 0.891 µM

FC(F)(F)c1ccc(Nc2nc3ccc(Oc4ccnc(-c5ncc(C(F)(F)F)[nH]5)c4)cc3[nH]2)cc1
active: Potency [1] 1.64 µM | Potency [2] 4.17 µM | Potency [7] 18.7 µM | Potency [8] 16.6 µM | Potency [6] 11.2 µM
inactive: Potency [3] | Potency [4]

CCC(C)n1ncn(-c2ccc(N3CCN(c4ccc(OC[C@H]5CO[C@](Cn6cncn6)(c6ccc(Cl)cc6Cl)O5)cc4)CC3)cc2)c1=O (stereo not given in full)
inactive: Potency [3] | Potency [4] | Potency [9] | Potency [10] | Potency [11] | Potency [5] | activity (max response) [12] -10.2% and 8.84% | Potency [6]
active: Potency [1] 2.88 µM | Potency [2] 1.59 µM

Cc1cc(Cl)ccc1OCCCC(=O)NO
active: Potency [1] 14.8 µM | Potency [2] 13.2 µM | Potency [3] 14.8 µM | Potency [9] 8.33 µM | Potency [10] 1.48 µM | Potency [11] 5.9 µM | Potency [7] 9.35 µM | Potency [5] 10.5 µM | Potency [8] 9.35 µM | Potency [6] 1.26 µM

COc1c2occc2cc2ccc(=O)oc12
inactive: Potency [1] | Potency [2] | Potency [3] | Potency [4] | Potency [7] | Potency [5] | Potency [8] | activity (max response) [12] 8.25% and 3.48%
active: Potency [10] 7.43 µM

CCC(C)(C)C(=O)O[C@H]1C[C@@H](C)C=C2C=C[C@H](C)[C@H](CC[C@@H]3C[C@@H](O)CC(=O)O3)[C@H]21
inactive and 17.8 µM (active): Potency [6]
inactive: activity (max response) [12] -9.24% and -17.2%
active: Potency [1] 8.41 µM and 9.34 µM | Potency [2] 2.99 µM and 3.72 µM | Potency [3] 20.9 µM | Potency [4] 18.7 µM | Potency [11] 14.8 µM

CC[C@H](C)C(=O)O[C@H]1C[C@@H](C)C=C2C=C[C@H](C)[C@H](CC[C@@H]3C[C@@H](O)CC(=O)O3)[C@H]21
active: Potency [1] 8.33 µM | Potency [2] 2.66 µM and 3.17 µM and 4.68 µM | Potency [4] 14.8 µM
inactive and 17.8 µM (active): Potency [6]
inactive: Potency [3] | Potency [7] | Potency [8] | activity (max response) [12] -5.87%

COc1c(Cl)cc2c([nH]c3cnccc32)c1NC(=O)c1cccnc1C
active: Potency [1] 20.9 µM | Potency [2] 18.6 µM and 20.6 µM
inactive: Potency [3] | Potency [4] | Potency [9] | Potency [10] | Potency [11] | Potency [7] | Potency [8] | activity (max response) [12] -4.78%

O=C(Nc1cccnc1)N1CCC(Cc2cccc(Oc3ccc(C(F)(F)F)cn3)c2)CC1
active: Potency [1] 3.66 µM and 4.17 µM | Potency [2] 4.61 µM and 3.72 µM | Potency [3] 10.5 µM | Potency [4] 8.33 µM | Potency [9] 8.33 µM | Potency [10] 4.18 µM | Potency [5] 2.96 µM | Potency [12] 15.8 µM

Clc1ccc(C(Cn2ccnc2)OCc2ccsc2Cl)c(Cl)c1 (stereo not given)
active: Potency [1] 8.33 µM | Potency [2] 9.34 µM | Potency [12] 18.4 µM | Potency [6] 31.6 µM
inactive: Potency [3] | Potency [4]

CNC(=O)c1cc(Oc2ccc(NC(=O)Nc3cc(C(C)(C)C)nn3-c3ccc4ncccc4c3)c(F)c2)ccn1
active: Potency [1] 0.0366 µM | Potency [2] 73.1 nM and 52.5 nM | Potency [8] 0.469 µM | Potency [12] 28.2 µM | Potency [6] 31.6 µM
inactive: Potency [3] | Potency [4] | Potency [9] | Potency [10] | Potency [11]

CCC(=O)O[C@]1(C(=O)SCF)[C@H](C)C[C@H]2[C@@H]3C[C@H](F)C4=CC(=O)C=C[C@]4(C)[C@@]3(F)[C@@H](O)C[C@@]21C
active: Potency [1] 3.3 nM and 8.3 nM | Potency [2] 1.18 µM
inactive: Potency [3] | Potency [4] | activity (max response) [12] 0.482% and -2.88% | Potency [6]

O=C(c1ccc(Nc2nccc(-c3cc4ccccc4s3)n2)cc1)N1CCC(N2CCCC2)CC1
active: Potency [1] 920 nM and 468 nM | Potency [2] 1.64 µM and 731 nM | Potency [3] 26.4 µM | Potency [4] 13.2 µM | Potency [9] 18.7 µM | Potency [10] 16.6 µM | Potency [11] 23.5 µM | Potency [7] 7.43 µM | Potency [5] 9.35 µM | Potency [8] 9.35 µM | Potency [12] 6.31 µM | Potency [6] 5.62 µM

COc1ccc([C@@H]2CNC(=O)C2)cc1OC1CCCC1
inactive: Potency [1] | Potency [2] | Potency [3] | Potency [4] | Potency [9] | Potency [10] | Potency [11] | Potency [7] | Potency [5] | Potency [8] | Potency [6]
